Measured values published in PubChem BioAssay (NCATS).
A number with no mark means an inactive call. Records with an inconclusive call do not appear. A call without a number means that no potency is given here. The source made the active and inactive calls. Calls follow the shape of the dose curve; as a rule, active = well fitted curve in the direction sought with a large enough effect; inconclusive = small, poorly fitted or top-dose-only effect, or another doubt; inactive = no such curve, though single readings can be large; an effect the other way counts as inactive or inconclusive. Where a SMILES comes first, the peptide text is derived from it. [ ]: non-standard residue; d: D form.

Legend:
[1] = molecular target: Glutathione peroxidase 1 (Homo sapiens) (UniProt P07203); assay: Primary qHTS Assay for Inhibitors of Recombinant Selenoprotein Glutathione Peroxidase 1 (GPX1) (AID 1845191); also: nearly all actives have a fitted effect of over 65% in size
Procedure, shortened: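 Recombinant GPX1 (10 nM final) was preincubated with compound for 30 min at room temperature, then reacted with 1 mM GSH, 0.5 mM CHP, 0.5 mM NADPH and 100 nM glutathione reductase; NADPH fluorescence (340/450 nm) was read at 0 and 15 min.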

[2] = molecular target: Phospholipid hydroperoxide glutathione peroxidase GPX4 (Homo sapiens) (UniProt P36969); assay: Primary qHTS Assay for Inhibitors of Recombinant Selenoprotein Glutathione Peroxidase 4 (GPX4) (AID 1845192); also: nearly all actives have a fitted effect of over 65% in size
Procedure, shortened: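 GR-coupled readout: 100 nM GR, 1 mM GSH, 0.5 mM NADPH; NADPH fluorescence (ex 340/em 450 nm) read at t=0 and after 15 min RT. GPX4 200 nM, preincubated 30 min with compound; substrate 0.5 mM CHP.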

[3] = molecular target: Luciferin 4-monooxygenase (Photinus pyralis) (UniProt P08659); assay: Primary firefly luciferase (FLuc) qHTS assay for identification of artifact compounds. (AID 1845220); also: nearly all actives have a fitted effect of over 60% in size
Procedure, shortened: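 qHTS, 15 min compound preincubation with substrate (10 uM luciferin, 10 uM ATP) at RT, then 10 nM FLuc; 5 min; luminescence; % inhibition vs no-enzyme/DMSO controls, 4-parameter Hill fit.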

[4] = Primary fluorescence-based thiol-reactive (MSTI) qHTS assay for identification of artifact compounds. (AID 1845221); also: nearly all actives have a fitted effect of over 65% in size; also: potency is read from the fitted curve at half-maximal effect;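 as to activity change, negative = thiol reactive: series mostly up to about 54 µM; thiol-reactive compounds lower the probe fluorescence signal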
Procedure, shortened: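 First, 4 uM MSTI in 2% DMSO/PBS pH 7.4 was dispensed; next, compounds were added; then plates sat 1 h at room temperature without light. Finally, emission at 598 nm was recorded.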

[5] = tested on: Nanoluciferase (engineered Oplophorus gracilirostris luciferase); assay: Primary Nanoluciferase (NLuc) qHTS assay for identification of artifact compounds. (AID 1845222); also: series mostly up to about 54 µM
Procedure, shortened: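 Luminescence read-out of secreted NLuc in S16 cell conditioned medium (1:55); compounds tested with 15 min RT preincubation, then Nano-Glo substrate 1:100, 5 min. % inhibition vs no-enzyme and DMSO controls, 4-parameter Hill fit.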

Chain of Phospholipid hydroperoxide glutathione peroxidase GPX4 (Homo sapiens) (P36969 whole entry, looked up): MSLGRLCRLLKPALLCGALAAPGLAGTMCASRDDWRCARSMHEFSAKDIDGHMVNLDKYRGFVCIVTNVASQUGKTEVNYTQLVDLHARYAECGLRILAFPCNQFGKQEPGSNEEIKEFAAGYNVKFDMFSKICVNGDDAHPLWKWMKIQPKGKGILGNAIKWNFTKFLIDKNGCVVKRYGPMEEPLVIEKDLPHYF
Chain of Glutathione peroxidase 1 (Homo sapiens) (P07203 whole entry, looked up): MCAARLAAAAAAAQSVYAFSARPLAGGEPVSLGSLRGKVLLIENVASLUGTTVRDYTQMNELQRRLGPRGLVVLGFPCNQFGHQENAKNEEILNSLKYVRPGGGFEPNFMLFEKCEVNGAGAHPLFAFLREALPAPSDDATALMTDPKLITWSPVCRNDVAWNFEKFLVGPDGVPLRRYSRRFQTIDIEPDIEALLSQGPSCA

NS(=O)(=O)NCCNc1nonc1C(=Nc1ccc(F)c(Br)c1)NO
Potency [1]: inactive
Potency [2]: inactive
Potency [3]: inactive
Potency [4]: inactive
Potency [5]: inactive

O=C(C1CC1)N1CC[C@@H](Cc2n[nH]c(=O)n2-c2ccc(-c3ccc4occc4c3)cc2)C1
Potency [1]: inactive
Potency [2]: inactive
Potency [3]: inactive
Potency [4]: inactive
Potency [5]: inactive

CCOC(=O)c1ccc(N(C)c2csc(-c3ccccc3)n2)cc1
Potency [1]: inactive
Potency [2]: inactive
Potency [3]: inactive
Potency [4]: inactive
Potency [5]: inactive

Cc1cc(N2CCCCC2)nc2ccccc12
Potency [1]: inactive
Potency [2]: inactive
Potency [3]: inactive
Potency [4]: inactive
Potency [5]: inactive

CC(=O)N[C@H](Cc1ccc(O)cc1)C(=O)N[C@H](CCCN=C(N)N)C(=O)N[C@H](Cc1ccccc1)C(N)=O (Ac-[dY]-[dR]-[dF]-NH2)
Potency [1]: inactive
Potency [2]: inactive
Potency [3]: inactive
Potency [4]: inactive
Potency [5]: inactive

CC(C)C1=CC2=CCC3[C@](C)(CCC[C@@]3(C)C(=O)O)C2CC1=O (stereo not given in full)
Potency [1]: inactive
Potency [2]: inactive
Potency [3]: inactive
Potency [4]: inactive
Potency [5]: inactive

O=C1CC(c2ccc([N+](=O)[O-])cc2)=NN1c1ccccc1
Potency [1]: inactive
Potency [2]: inactive
Potency [3]: inactive
Potency [4]: 4.74 µM (active)
Potency [5]: inactive

Nc1ccn([C@@H]2C(F)=C(CO)[C@@H](O)[C@H]2O)c(=O)n1
Potency [1]: inactive
Potency [2]: inactive
Potency [3]: inactive
Potency [4]: inactive
Potency [5]: inactive

COC(=O)[C@H](OC(C)=O)[C@H]1C(C)(C)C(=O)[C@H]2CC3=C4CC(=O)O[C@@H](c5ccoc5)[C@]4(C)CCC3[C@@]1(C)C2=O (stereo not given in full)
Potency [1]: inactive
Potency [2]: inactive
Potency [3]: inactive
Potency [4]: inactive
Potency [5]: inactive

CC(=O)OC[C@@]12[C@H](O)C[C@@H](C)[C@]3(C[C@@H](c4ccoc4)OC3=O)[C@H]1C[C@H](O)C[C@]21CO1
Potency [1]: inactive
Potency [2]: inactive
Potency [3]: inactive
Potency [4]: inactive
Potency [5]: inactive

CC1=CC(=O)OC(C)(CC(C)(O)C(=O)O)C1 (stereo not given)
Potency [1]: inactive
Potency [2]: inactive
Potency [3]: inactive
Potency [4]: inactive
Potency [5]: inactive

C[C@@H]1CC[C@]2(C)C(C[C@@H](O)[C@H](O)[C@]23CO3)[C@@]1(C)CCc1ccoc1 (stereo not given in full)
Potency [1]: inactive
Potency [2]: inactive
Potency [3]: inactive
Potency [4]: inactive
Potency [5]: inactive

C[C@]1(O)CC[C@@H]2C(C(=O)O)=CO[C@@H](O[C@@H]3O[C@H](COC(=O)c4ccc(O)cc4)[C@@H](O)[C@H](O)[C@H]3O)[C@@H]21
Potency [1]: inactive
Potency [2]: inactive
Potency [3]: inactive
Potency [4]: 10.3 µM (active)
Potency [5]: inactive

C=C[C@@]1(C)CC(=O)C2[C@](C)(O1)[C@@H](OC(C)=O)[C@@H](O)[C@H]1C(C)(C)CCC[C@]21C (stereo not given in full)
Potency [1]: inactive
Potency [2]: inactive
outcome [3]: inactive [at 11.6 µM]
activity change, negative = thiol reactive [4]: 58.5% [at 11.5 µM]
activity, negative = inhibition [5]: 3.51% [at 11.6 µM]

C=C1C[C@]23C[C@H]1CC[C@H]2[C@@]12C=C[C@H](O)[C@@](C)(C(=O)O1)[C@H]2[C@@H]3C(=O)O
Potency [1]: inactive
Potency [2]: inactive
Potency [3]: inactive
Potency [4]: inactive
Potency [5]: inactive

CC1(C)CCCC2(C)C3=C(C(=O)OC3O)C(O)CC12 (stereo not given)
Potency [1]: inactive
Potency [2]: inactive
Potency [3]: inactive
Potency [4]: inactive
Potency [5]: inactive

CCC(=O)N[C@@H]1Cc2ccccc2[C@H](c2ccccc2)C1
Potency [1]: inactive
Potency [2]: inactive
Potency [3]: inactive
Potency [4]: inactive
Potency [5]: inactive

C[C@]12CC[C@@H]3c4ccc(O[C@@H]5O[C@H](C(=O)O)[C@@H](O)[C@H](O)[C@H]5O)cc4CC[C@H]3[C@@H]1CCC2=O
Potency [1]: inactive
Potency [2]: inactive
Potency [3]: inactive
Potency [4]: inactive
Potency [5]: inactive

CC(C)=CC/C=C(/C)[C@H]1CC[C@]2(C)[C@@H]1[C@H](O)CC1[C@@]3(C)CC[C@H](O)C(C)(C)[C@@H]3[C@@H](O[C@@H]3O[C@H](CO)[C@@H](O)[C@H](O)[C@H]3O[C@@H]3O[C@@H](C)[C@H](O)[C@@H](O)[C@H]3O)C[C@]12C (stereo not given in full)
Potency [1]: inactive
Potency [2]: inactive
Potency [3]: inactive
Potency [4]: inactive
Potency [5]: inactive

CCC(CC)n1ccc2c(C(=O)NCc3c(C)cc(C)[nH]c3=O)cc(C#N)cc21
Potency [1]: inactive
Potency [2]: inactive
Potency [3]: inactive
Potency [4]: inactive
Potency [5]: inactive

Cc1c(N2C(=O)c3ccc(C(=O)O)cc3C2=O)c(=O)n(-c2ccccc2)n1C
Potency [1]: inactive
Potency [2]: inactive
Potency [3]: inactive
Potency [4]: inactive
Potency [5]: inactive

CC1=CC(=O)CC(C)(CO[C@@H]2O[C@H](CO)[C@@H](O)[C@H](O)[C@H]2O)C1(O)/C=C/C(C)=C/C(=O)O (stereo not given in full)
Potency [1]: inactive
Potency [2]: inactive
Potency [3]: inactive
Potency [4]: 13 µM (active)
Potency [5]: inactive
